High-throughput results: PubChem BioAssay, National Center for Advancing Translational Sciences (NCATS)
Most compounds without a hit are left out; they make up all but 1.7% or so of the library.
Akt phos inh – blocks phosphorylation of Akt. Neuro2A IGF-stimulated pAkt S473 HTRF, 20 min; active compounds read low. activity change, % for hits at 50 µM. 360,000 tested, 0.32% active; in the data active means activity change below about -80%; inconclusive means mostly about -51% to -80%
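Neuro2A cells in DMEM with 0.5% FBS, overnight at 37 deg C, given compound at single 50 µM final, then IGF (6 nM final) for 20 min at 37 deg C. Lysed; phospho-Akt Ser473 by HTRF after 24 h, 665/615 ratio.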
KCNH2 3.1 block – inhibitors of human KCNH2 3.1 potassium channel isoform | U2OS KCNH2 3.1, thallium flux FluxOr; active compounds read low | activity change, % (tested at about 1.8 µM) | 340,000 tested, 0.95% active;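 active means maximum activity change below -70%; inconclusive means maximum activity change from -70% to -50%; inactive means maximum activity change above -50%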;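 further: thallium influx rate constant from kinetic fluorescence after stimulation buffer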
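Thallium flux via FluxOr fluorescence (Red40 quencher, 45 min loading) in U2OS cells virally expressing the KCNH2 3.1 isoform (1.77 x 10^8 /mL virus, overnight at 37 C). Rate constants from 2-min kinetic reads post-stimulation, normalised to positive and negative controls.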
RXFP1 agonist – RXFP1 (human) receptor agonism | Potency, µM (doses to about 57.5 µM), actives largely listed as activators | HEK293T-RXFP1 cAMP TR-FRET, 30 min; response scale: percent of porcine relaxin response, buffer zero | 370,000 tested, 0.3% active; active means well fitted activation curve with a large enough effect; inconclusive means small, poorly fitted or top-dose-only effect; further: nearly all actives have a fitted effect of over 60% in size
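Agonist response is measured as cAMP accumulation in an RXFP1-transfected HEK293T line under PDE4 inhibition. Values are scaled between buffer-only and 29 nM porcine relaxin, and EC50s come from standard Hill equation fits.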
RXFP1 antagonist – antagonists of human relaxin receptor RXFP1 | 350,000 tested, 0.59% active | activity change, negative = inhibition, % at 57.5 µM | HEK293-RXFP1, relaxin-stimulated cAMP HTRF, 30 min; active compounds read low | AID 1259400;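 active means activity change of -60% or lower, but not beyond a set lower limit; inconclusive means change between -60% and -40%, or beyond the set limit; inactive means change above -40%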
hERG WT inh – inhibitors of human wildtype KCNH2 potassium channel | activity change, % at 1.84 µM | 340,000 tested, 0.37% active | Q12809 | U2OS, BacMam KCNH2, thallium flux FluxOr; active compounds read low;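 active means maximum activity change below -70%; inconclusive means maximum activity change between -70% and -50%; inactive means maximum activity change above -50%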
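U2OS cells were transduced with wild-type KCNH2 virus (2.03 x 10^8 / mL) for 4 h at room temperature, then cultured overnight at 37 C. Thallium flux was read with FluxOr dye. Rate constants were normalized to DMSO controls.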
Numbers stand for hits; . = inactive; ? = inconclusive; / = no result shown.

SMILES | Akt phos inh | KCNH2 3.1 block | RXFP1 agonist | RXFP1 antagonist | hERG WT inh
Cc1ccc(NC(=O)C2CCCN2C(=O)NCc2ccccc2)cc1 (stereo not drawn) | . | . | . | . | .
CCc1cc(C(=O)N2CCCC(C(=O)c3ccc(OC)c(F)c3)C2)n(C)n1 (stereo not drawn) | . | . | . | . | .
CCN(CC)c1ccc(NC(=O)CN2CCN(CC(=O)Nc3ccc(F)cc3)CC2)cc1 | . | -101.1 | . | . | -74.6
COc1ccc2occ(C(=O)c3coc4ccc(O)c(CN(C)C)c34)c2c1 | . | . | . | . | .
O=c1cc2c(nn1Cc1ccc(Cl)cc1)-c1ccccc1CC2 | . | -94.6 | . | . | .
Cc1ccc(Cl)cc1N1CCN(C(=O)C2CCN(c3nnc(-n4cccc4)s3)CC2)CC1 | . | . | . | / | .
Cc1ccc(CN2C(=O)C(=O)c3cc(Br)cc(C)c32)cc1 | / | / | . | -62 | /
N#Cc1nc(-c2ccccc2F)oc1N1CCCCC1 | . | . | . | . | /
CNC(=O)c1ccc2nc(CCc3ccccc3)oc2c1 | / | / | . | . | /
CC(=O)c1ccc(NC(=O)C(C)N(C)CC(=O)Nc2ccc(Cl)cc2)cc1 (stereo not drawn) | . | . | . | . | .
CC(=O)Nc1ccc(S(=O)(=O)N2CCc3ccccc3C2)cc1 | . | . | . | . | .
O=C(CN1CCC2(CC1)OCCO2)c1c[nH]c2ccccc12 | -122% | . | . | . | .
O=C(/C=C/c1ccc(Cl)cc1)N1CCN(c2ccc(Cl)cc2[N+](=O)[O-])CC1 | . | -96 | . | . | -133
COc1cc(/C=C/C(=O)NCc2cccnc2)cc(OC)c1OC | . | . | . | . | .
COC(=O)c1ccccc1NC(=O)CSc1nccn1C | -99% | . | . | . | .
CCCCNc1c(-c2ccc(SC3CCCCC3)c(OC)c2)nc2ccc(Cl)cn12 | . | -97 | . | / | .
CCOc1ccc2nc(N(CCCN(C)C)C(=O)c3ccc4c(c3)CCCC4)sc2c1 | . | . | . | . | .
O=C(NN1C(=O)C2C(C1=O)C1C=CC2C12CC2)c1cccc(Cl)c1 (stereo not drawn) | . | . | . | . | .
CCOC(=O)N1CCN(c2c(F)cc3[nH]c(=S)[nH]c3c2Br)CC1 | . | . | . | -65 | .
CC1CC(C)CN(C(=O)c2cc3c(=O)n4ccccc4nc3s2)C1 (stereo not drawn) | . | . | . | . | .
CCC(C)NS(=O)(=O)c1ccc(NC(C)=O)cc1 (stereo not drawn) | . | . | . | . | .
CN(C)c1ccc(NC(=O)N2CCOCC2)cc1 | . | . | . | -68.6 | .
CCN(CC)CCN1C(=O)c2ccccc2NC1c1ccccc1F (stereo not drawn) | . | . | . | . | .
CCOc1ccc(N(CC(=O)N/N=C/c2ccccn2)S(=O)(=O)c2ccc(Cl)cc2)cc1 | . | -81 | . | . | .
Cc1ccc(Cn2nnc(C(=O)Nc3cccc(C)c3C)c2N)cc1 | -109% | . | . | . | .
SMILES | Akt phos inh | KCNH2 3.1 block | RXFP1 agonist | RXFP1 antagonist | hERG WT inh
O=C(NNc1ccc([N+](=O)[O-])cc1)C1C2CCCCC21 (stereo not drawn) | . | . | . | . | .
Cc1ccc2[nH]cc(C(=O)CN3CCC4(CC3)OCCO4)c2c1 | . | . | . | . | .
CC12CCC(C(=O)NCCN3CCCCC3)(CC1=O)C2(C)C (stereo not drawn) | -114.0% | . | . | . | .
CCCCS(=O)(=O)NC1=NCN(CCOC(=O)c2ccccc2)CN1 | -103% | . | / | . | .
c1ccc(N2CCN(c3nc(NCc4ccco4)c4ccccc4n3)CC2)cc1 | . | -104 | . | . | -81
O=C(NCc1ccccn1)c1nc(Cn2cc([N+](=O)[O-])cn2)no1 | . | . | . | . | .
CC(=O)Nc1ccc(S(=O)(=O)N2CCN(c3cc(C)nc4ccccc34)CC2)cc1 | . | . | . | . | .
CCN1CCC(n2nccc2NC(=O)c2ccccc2Cl)CC1 | . | . | / | . | .
Cc1ccc(C(=O)n2c(=S)nc3ccccn32)cc1 | / | / | . | / | /
O=C(Nc1ccnn1C1CCN(Cc2ccc3nonc3c2)CC1)c1cccc(F)c1 | . | . | . | . | .
COc1cc(NC(=O)c2ccc(F)cc2)c(OC)cc1Cl | . | . | . | . | .
CCOc1cccc(CN2CCCC(N3CCN(c4cccc(Cl)c4)CC3)C2)c1O (stereo not drawn) | . | -81.9 | . | . | .
Cn1c(C(=O)N2CCC(C(=O)N3CCOCC3)CC2)cc2sccc21 | . | . | . | . | .
